# Counter-ions that a name gives are not always drawn.
# Legend:
# Conditions in all cases: 10 µM; exposure time: 3 h pre-incubation + 3 h imaging
# [1] = tested on: Danio rerio larvae (5 dpf); test: activity during period 15 (no stimuli), difference vs DMSO (percentage points (treated minus DMSO)); higher = more of the behaviour than the DMSO vehicle control
# In short: (§1)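 Five-days-post-fertilisation wild-type zebrafish larvae were held in 96-well ProxiPlates and exposed to each library drug at a final 10 µM, diluted 1000× from DMSO stocks into egg water, with 48 larvae per drug. Exposure lasted 3 h before and 3 h during imaging at 28.5 °C, with images taken every 6 s across a 3-h program of rest, moving coloured lines and acoustic pulses. An ImageJ macro scored movement and upper-half location, and each behaviour score is the treated-group mean minus the vehicle-group mean, expressed in percentage points.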
# [2] = tested on: Danio rerio larvae (5 dpf); test: activity during first hour (no stimuli), difference vs DMSO (percentage points (treated minus DMSO)); higher = more of the behaviour than the DMSO vehicle control
# In short: as §1
# [3] = tested on: Danio rerio larvae (5 dpf); test: optomotor response to blue moving lines, difference vs DMSO (percentage points (treated minus DMSO)); higher = more of the behaviour than the DMSO vehicle control
# In short: as §1
# [4] = tested on: Danio rerio larvae (5 dpf); test: optomotor response to green moving lines, difference vs DMSO (percentage points (treated minus DMSO)); higher = more of the behaviour than the DMSO vehicle control
# In short: as §1
# [5] = tested on: Danio rerio larvae (5 dpf); test: startle response to 20-s acoustic pulses, difference vs DMSO (percentage points (treated minus DMSO)); higher = more of the behaviour than the DMSO vehicle control
# In short: as §1
# [6] = tested on: Danio rerio larvae (5 dpf); test: excitability to 1-s acoustic pulses, difference vs DMSO (percentage points (treated minus DMSO)); higher = more of the behaviour than the DMSO vehicle control
# In short: as §1
# [7] = tested on: Danio rerio larvae (5 dpf); test: optomotor response to red moving lines, difference vs DMSO (percentage points (treated minus DMSO)); higher = more of the behaviour than the DMSO vehicle control
# In short: as §1
# [8] = tested on: Danio rerio larvae (5 dpf); test: optomotor response to fast red moving lines, difference vs DMSO (percentage points (treated minus DMSO)); higher = more of the behaviour than the DMSO vehicle control
# In short: as §1
# [9] = tested on: Danio rerio larvae (5 dpf); test: habituation to 1-s acoustic pulses, difference vs DMSO (percentage points (treated minus DMSO)); higher = more of the behaviour than the DMSO vehicle control
# In short: as §1
smiles,measurement,setting,value
CCOc1ccccc1OCCN[C@H](C)Cc1ccc(OC)c(S(N)(=O)=O)c1 [Tamsulosin hydrochloride],activity during period 15,[1],2.6
same,activity during first hour,[2],7.36
same,optomotor response to blue moving lines,[3],2.91
same,optomotor response to green moving lines,[4],-11.6
CN(C)CCC[C@@]1(c2ccc(F)cc2)OCc2cc(C#N)ccc21 [Escitalopram oxalate],activity during first hour,[2],-24.4
CN1CCN(CCCN2c3ccccc3Sc3ccc(Cl)cc32)CC1 [Prochlorperazine dimaleate],activity during period 15,[1],16.6
same,activity during first hour,[2],10.4
same,optomotor response to blue moving lines,[3],12.2
same,startle response to 20-s acoustic pulses,[5],-7.34
CCCC1O[C@@H]2C[C@H]3[C@@H]4CCC5=CC(=O)C=C[C@]5(C)[C@H]4[C@@H](O)C[C@]3(C)[C@]2(C(=O)CO)O1 (some centres undefined) [Budesonide],excitability to 1-s acoustic pulses,[6],-1.66
same,optomotor response to red moving lines,[7],12
same,activity during first hour,[2],4.76
same,optomotor response to green moving lines,[4],0.891
same,optomotor response,[8],0.572
CC(C)CN(C[C@@H](O)[C@H](Cc1ccccc1)NC(=O)O[C@H]1CO[C@H]2OCC[C@H]21)S(=O)(=O)c1ccc(N)cc1 [Darunavir],excitability to 1-s acoustic pulses,[6],-1.74
same,optomotor response to red moving lines,[7],4.11
same,activity during first hour,[2],12.6
same,optomotor response to blue moving lines,[3],8.12
same,optomotor response to green moving lines,[4],1.64
same,startle response to 20-s acoustic pulses,[5],-1.98
CC(=O)O[C@]1(C(C)=O)CC[C@H]2[C@@H]3C=C(C)C4=CC(=O)CC[C@]4(C)[C@H]3CC[C@@]21C [Megestrol Acetate],habituation to 1-s acoustic pulses,[9],-2.13
same,activity during period 15,[1],-0.283
same,activity during first hour,[2],-14.3
same,optomotor response to green moving lines,[4],-2.03
same,optomotor response,[8],-10.3
CN(CCOc1ccc(NS(C)(=O)=O)cc1)CCc1ccc(NS(C)(=O)=O)cc1 [Dofetilide],activity during first hour,[2],1.68
same,optomotor response to blue moving lines,[3],-7.25
Nc1nc2[nH]cc(CCc3ccc(C(=O)N[C@@H](CCC(=O)O)C(=O)O)cc3)c2c(=O)[nH]1 [Pemetrexed],optomotor response to red moving lines,[7],-7.22
same,activity during first hour,[2],1.38
COCCc1ccc(OCC(O)CNC(C)C)cc1 (centres undefined) [Metoprolol tartrate],habituation to 1-s acoustic pulses,[9],-3.95
same,activity during period 15,[1],3.61
same,activity during first hour,[2],5.56
same,optomotor response to blue moving lines,[3],10.9
same,optomotor response to green moving lines,[4],0.682
COc1cc([C@@H]2c3cc4c(cc3[C@@H](O[C@@H]3O[C@@H]5CO[C@@H](C)O[C@H]5[C@H](O)[C@H]3O)[C@H]3COC(=O)[C@H]23)OCO4)cc(OC)c1O [Etoposide],excitability to 1-s acoustic pulses,[6],9.69
same,optomotor response to red moving lines,[7],2.25
same,activity during period 15,[1],-4.13
same,activity during first hour,[2],3.81
same,optomotor response to blue moving lines,[3],6.33
Cc1ccc(N(CC2=NCCN2)c2cccc(O)c2)cc1 [Phentolamine Mesylate],excitability to 1-s acoustic pulses,[6],15.7
same,optomotor response to red moving lines,[7],14.5
same,activity during period 15,[1],4.99
same,activity during first hour,[2],9.58
Cc1cccc(C)c1OCC(C)N (centres undefined) [Mexiletine hydrochloride],optomotor response to red moving lines,[7],3.43
same,activity during period 15,[1],6.49
same,activity during first hour,[2],4.51
same,optomotor response to green moving lines,[4],-1.17
same,startle response to 20-s acoustic pulses,[5],0.873
CCOC(=O)N1CCC(=C2c3ccc(Cl)cc3CCc3cccnc32)CC1 [Loratidine],habituation to 1-s acoustic pulses,[9],-7.1
same,excitability to 1-s acoustic pulses,[6],-6.95
same,optomotor response to red moving lines,[7],-14.1
same,activity during first hour,[2],-17
same,startle response to 20-s acoustic pulses,[5],14.8
same,optomotor response,[8],-26.1

# — the supplement of paper PMC9023506
